Measurements published in PubChem BioAssay AID588453 (National Center for Advancing Translational Sciences (NCATS), 2011).
Screen size: about 390,000 compounds; about 4,000 (1%) were called active. Another 4% or so got no clear call; they are omitted. The call rests on the fitted dose curve; in most records, active means well fitted inhibition curve with a large enough effect; inconclusive means small, poorly fitted or top-dose-only effect; inactive means no such curve, though single readings can be large or run the other way. This excerpt belongs to a sample that is enriched for actives.

target: Thioredoxin reductase 1, cytoplasmic (Rattus norvegicus) (UniProt O89049); assay: qHTS Assay for Inhibitors of Mammalian Selenoprotein Thioredoxin Reductase 1 (TrxR1): qHTS; settings: recombinant rTrxR1, NADPH fluorescence consumption, selenite substrate; series mostly up to 114 µM; further: nearly all actives have a fitted effect of over 65% in size
Method in brief: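 Rat TrxR1 (90 nM in the dispensed reagent) was pre-reduced with 400 uM NADPH for 5 min at room temperature, then incubated with compound for 15 min. After 400 uM selenite was added, NADPH fluorescence (Ex 340/Em 450 nm) was followed for 8 min.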
Potency means the concentration at half of the fitted maximal effect.

Chain of Thioredoxin reductase 1, cytoplasmic (Rattus norvegicus) (O89049 whole entry, looked up): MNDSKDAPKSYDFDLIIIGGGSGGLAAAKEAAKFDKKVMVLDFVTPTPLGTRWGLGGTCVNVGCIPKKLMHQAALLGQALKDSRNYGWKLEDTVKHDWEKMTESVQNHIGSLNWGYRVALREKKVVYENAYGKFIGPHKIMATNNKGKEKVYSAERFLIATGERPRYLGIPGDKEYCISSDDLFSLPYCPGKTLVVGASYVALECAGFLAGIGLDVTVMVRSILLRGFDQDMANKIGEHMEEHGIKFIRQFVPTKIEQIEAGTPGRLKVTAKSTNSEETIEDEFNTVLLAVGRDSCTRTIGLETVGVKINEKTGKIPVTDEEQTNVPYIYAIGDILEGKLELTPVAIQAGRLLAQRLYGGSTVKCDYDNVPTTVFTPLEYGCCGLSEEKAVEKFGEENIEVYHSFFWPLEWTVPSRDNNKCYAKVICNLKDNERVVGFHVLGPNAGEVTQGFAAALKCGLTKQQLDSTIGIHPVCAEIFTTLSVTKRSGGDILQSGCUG

Potency, inactive:
CC(C)(C)c1ccc(S(=O)(=O)Nc2ccc(O)c(Sc3nc4ccccc4s3)c2)cc1, CCOC(=O)c1scc(-c2ccccc2)c1S(=O)(=O)Nc1ccccc1F, Cc1ccccc1OCCC(=O)OCC(=O)NC(C)c1ccccc1 (configuration not stated), O=C(c1ccc(Oc2ccc(Cl)cc2)c([N+](=O)[O-])c1)N1CCCC1, COc1cc2nc(C#Cc3nc4cc(OC)c(OC)cc4[nH]3)[nH]c2cc1OC, Cn1cc(S(=O)(=O)N2CCCCCC2)cc1C(=O)N1CCN(c2ccc(F)cc2)CC1, COc1ccc(/C=C(\NC(=O)c2ccc(OCC(C)C)cc2)C(=O)OCc2ccco2)cc1, COc1ccc(N2C(=O)CSC23C(=O)N(Cc2cccc(F)c2)c2ccccc23)cc1Cl (configuration not stated), Cc1scc(C(=O)NNC(=S)NCC(C)C)c1C, CCOC(=O)N1CCc2c(sc(NCc3cccc(F)c3)c2C(=O)Nc2ccccc2OCC)C1, COCCCn1c(-c2cccs2)nc2nc3ccccc3nc21, COc1cc(COCC(O)CN2CCN(Cc3ccc4c(c3)OCO4)CC2)cc(OC)c1OC (configuration not stated), CC1CCCCN1Cc1c(O)ccc2c(=O)c(-c3cccc(Cl)c3)c(C(F)(F)F)oc12 (configuration not stated), Cc1nnc(SCc2cc(=O)[nH]c(N3CCN(Cc4ccccc4)CC3)n2)s1, CC(C)N(C(=O)CN1CCN(S(=O)(=O)c2ccc(Br)s2)CC1)C(C)C, O=C(NC1CC(=O)N(c2ccc(Cl)cc2)C1)C1CCCC1 (configuration not stated), COC(=O)c1ccc(NC(=O)CCc2c(C)nn(-c3ccc(N4CCCC4)nn3)c2C)cc1, COC(=O)c1ccccc1NC(=O)Cc1ccccc1OC, CCOc1ccc(-c2cc3c(=O)n(CC(=O)NCc4ccc(OC)cc4)ccn3n2)cc1, CC(C)C[C@H](NC(=O)[C@H](O)[C@H](N)Cc1ccccc1)C(=O)O, Cc1nc2ccccn2c(=O)c1NC(=O)c1c(F)cccc1F, COc1cccc(C(=O)NC(=O)Nc2ccc(-c3cc(C(F)(F)F)nn3-c3ccccc3)cc2)c1, O=C(Cn1c(-c2cccs2)cc2ccccc21)NCCc1ccc(Cl)cc1, COc1ccc(-c2oc3ncnc(NCCCO)c3c2-c2ccc(OC)cc2)cc1, COc1cc2ccccc2cc1C(=O)Nc1cccc(-c2nc3ccccc3o2)c1, CCCc1nc2c([nH]1)C(c1cccnc1)C(C#N)=C(N)O2 (configuration not stated)

Potency, active:
O=C(/C=C/c1ccc(Cl)cc1Cl)c1cccnc1 4.47 µM, CCOC(=O)c1cnc2[nH]c3ccccc3n2c1=O 44.7 µM, Cc1ccc(Cn2c(C)nc3c(c2=O)c2nc4ccccc4nc2n3Cc2ccco2)cc1 10 µM, CCc1ccc(S(=O)(=O)N/N=C\c2ccc([N+](=O)[O-])o2)cc1 14.1 µM, CSc1ccccc1NC(=O)CCS(=O)(=O)c1nc(-c2cccs2)cc(C(F)(F)F)n1 14.1 µM, Cc1ccc(Cc2cnc(N)s2)o1 22.4 µM
